Experimental data published in the supplement of paper PMC10849652.
Targets with a hit are over-represented here; the source holds about 8,800 in all. About 0.5% of all pairs of compound and target were hits.

The targets below were run with CCCS(=O)(=O)Nc1ccc(F)c(C(=O)c2c[nH]c3ncc(-c4ccc(Cl)cc4)cc23)c1F [vemurafenib] (assay: log2 fold change, soluble protein after heating vs DMSO (PISA); higher = thermal stabilisation; K562 lysate, 10 uM; active = over 0.2 and 3.5 SD of the protein, either way, in both replicates (recomputed)).
How it was run: (§1)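 Values give the log-two fold change in thermal stability against solvent controls, from duplicates. Crude K562 extract at 1 mg/mL protein, made by dounce homogenisation in PBS pH 7.4 with 1 mM MgCl2, was treated with 10 μM compound for 30 min. After 3 min heating across 48°C-58°C, aliquots were pooled, adjusted to 0.5% NP-40 at 4°C and centrifuged at 21,000xg for 90 min. The supernatant was measured by TMTpro 16plex LC-MS/MS with channel sums equalised.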

Chain of UniProt Q14C86 (Q14C86 whole entry, looked up): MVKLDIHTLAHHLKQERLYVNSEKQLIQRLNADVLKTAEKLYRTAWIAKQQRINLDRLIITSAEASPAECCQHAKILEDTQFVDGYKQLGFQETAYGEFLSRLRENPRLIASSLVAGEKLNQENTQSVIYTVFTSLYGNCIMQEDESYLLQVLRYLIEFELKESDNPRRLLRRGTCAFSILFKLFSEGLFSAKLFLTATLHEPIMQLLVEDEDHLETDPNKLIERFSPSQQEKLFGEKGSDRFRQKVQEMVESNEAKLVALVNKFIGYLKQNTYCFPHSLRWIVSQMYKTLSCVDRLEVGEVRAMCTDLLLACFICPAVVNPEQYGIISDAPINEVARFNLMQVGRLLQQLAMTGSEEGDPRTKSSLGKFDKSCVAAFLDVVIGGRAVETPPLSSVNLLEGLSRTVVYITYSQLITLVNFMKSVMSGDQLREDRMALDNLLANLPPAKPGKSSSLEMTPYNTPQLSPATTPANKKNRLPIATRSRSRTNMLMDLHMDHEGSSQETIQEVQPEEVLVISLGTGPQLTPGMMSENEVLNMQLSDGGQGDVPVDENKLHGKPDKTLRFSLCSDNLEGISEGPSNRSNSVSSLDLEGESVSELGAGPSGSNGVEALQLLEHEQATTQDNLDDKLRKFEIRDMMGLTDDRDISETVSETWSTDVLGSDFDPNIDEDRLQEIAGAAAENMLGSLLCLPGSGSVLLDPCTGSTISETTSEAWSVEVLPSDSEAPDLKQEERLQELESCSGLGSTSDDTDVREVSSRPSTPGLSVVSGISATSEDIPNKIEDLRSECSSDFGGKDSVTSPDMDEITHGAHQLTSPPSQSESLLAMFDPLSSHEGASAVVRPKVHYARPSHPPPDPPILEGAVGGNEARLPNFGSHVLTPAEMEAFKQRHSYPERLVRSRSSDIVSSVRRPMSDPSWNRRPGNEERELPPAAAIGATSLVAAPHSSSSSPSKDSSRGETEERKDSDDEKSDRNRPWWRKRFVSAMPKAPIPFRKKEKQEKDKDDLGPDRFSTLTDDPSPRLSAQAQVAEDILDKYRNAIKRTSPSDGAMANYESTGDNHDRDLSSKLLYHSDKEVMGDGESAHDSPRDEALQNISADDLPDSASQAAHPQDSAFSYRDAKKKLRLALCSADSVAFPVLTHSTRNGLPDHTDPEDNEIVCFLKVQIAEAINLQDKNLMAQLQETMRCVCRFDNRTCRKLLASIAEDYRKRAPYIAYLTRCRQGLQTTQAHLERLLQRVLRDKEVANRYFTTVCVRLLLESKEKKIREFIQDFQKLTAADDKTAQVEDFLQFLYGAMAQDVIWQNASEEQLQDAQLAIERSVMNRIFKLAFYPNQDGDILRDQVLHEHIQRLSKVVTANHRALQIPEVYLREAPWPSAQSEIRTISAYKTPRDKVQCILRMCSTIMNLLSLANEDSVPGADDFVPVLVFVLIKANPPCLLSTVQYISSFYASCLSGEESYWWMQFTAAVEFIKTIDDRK
Chain of UniProt Q96EK7 (Q96EK7 whole entry, looked up): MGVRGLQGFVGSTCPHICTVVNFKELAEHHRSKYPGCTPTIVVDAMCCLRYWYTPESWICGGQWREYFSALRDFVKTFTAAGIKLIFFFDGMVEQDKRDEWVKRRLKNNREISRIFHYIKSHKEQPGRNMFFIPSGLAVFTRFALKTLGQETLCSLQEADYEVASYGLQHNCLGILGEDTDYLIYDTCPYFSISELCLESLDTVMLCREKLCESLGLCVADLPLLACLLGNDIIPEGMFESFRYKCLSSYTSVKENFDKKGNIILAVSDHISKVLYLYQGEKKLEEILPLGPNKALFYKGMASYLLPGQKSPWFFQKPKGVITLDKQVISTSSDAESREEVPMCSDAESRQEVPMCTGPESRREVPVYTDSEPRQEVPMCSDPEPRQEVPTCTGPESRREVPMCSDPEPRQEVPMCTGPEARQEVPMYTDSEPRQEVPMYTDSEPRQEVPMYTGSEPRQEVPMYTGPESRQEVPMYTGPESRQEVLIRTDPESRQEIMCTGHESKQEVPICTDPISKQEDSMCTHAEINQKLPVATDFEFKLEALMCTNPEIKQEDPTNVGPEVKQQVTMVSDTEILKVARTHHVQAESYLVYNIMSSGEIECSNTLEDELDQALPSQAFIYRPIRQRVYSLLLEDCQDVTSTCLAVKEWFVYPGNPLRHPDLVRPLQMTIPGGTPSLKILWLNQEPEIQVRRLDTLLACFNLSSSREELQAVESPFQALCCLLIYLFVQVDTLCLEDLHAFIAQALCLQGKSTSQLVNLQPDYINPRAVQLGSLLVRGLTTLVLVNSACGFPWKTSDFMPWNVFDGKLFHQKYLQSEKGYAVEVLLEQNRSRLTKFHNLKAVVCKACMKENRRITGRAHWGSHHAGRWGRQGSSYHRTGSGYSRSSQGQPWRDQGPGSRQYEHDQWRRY
Chain of UniProt Q6P2E9 (Q6P2E9 whole entry, looked up): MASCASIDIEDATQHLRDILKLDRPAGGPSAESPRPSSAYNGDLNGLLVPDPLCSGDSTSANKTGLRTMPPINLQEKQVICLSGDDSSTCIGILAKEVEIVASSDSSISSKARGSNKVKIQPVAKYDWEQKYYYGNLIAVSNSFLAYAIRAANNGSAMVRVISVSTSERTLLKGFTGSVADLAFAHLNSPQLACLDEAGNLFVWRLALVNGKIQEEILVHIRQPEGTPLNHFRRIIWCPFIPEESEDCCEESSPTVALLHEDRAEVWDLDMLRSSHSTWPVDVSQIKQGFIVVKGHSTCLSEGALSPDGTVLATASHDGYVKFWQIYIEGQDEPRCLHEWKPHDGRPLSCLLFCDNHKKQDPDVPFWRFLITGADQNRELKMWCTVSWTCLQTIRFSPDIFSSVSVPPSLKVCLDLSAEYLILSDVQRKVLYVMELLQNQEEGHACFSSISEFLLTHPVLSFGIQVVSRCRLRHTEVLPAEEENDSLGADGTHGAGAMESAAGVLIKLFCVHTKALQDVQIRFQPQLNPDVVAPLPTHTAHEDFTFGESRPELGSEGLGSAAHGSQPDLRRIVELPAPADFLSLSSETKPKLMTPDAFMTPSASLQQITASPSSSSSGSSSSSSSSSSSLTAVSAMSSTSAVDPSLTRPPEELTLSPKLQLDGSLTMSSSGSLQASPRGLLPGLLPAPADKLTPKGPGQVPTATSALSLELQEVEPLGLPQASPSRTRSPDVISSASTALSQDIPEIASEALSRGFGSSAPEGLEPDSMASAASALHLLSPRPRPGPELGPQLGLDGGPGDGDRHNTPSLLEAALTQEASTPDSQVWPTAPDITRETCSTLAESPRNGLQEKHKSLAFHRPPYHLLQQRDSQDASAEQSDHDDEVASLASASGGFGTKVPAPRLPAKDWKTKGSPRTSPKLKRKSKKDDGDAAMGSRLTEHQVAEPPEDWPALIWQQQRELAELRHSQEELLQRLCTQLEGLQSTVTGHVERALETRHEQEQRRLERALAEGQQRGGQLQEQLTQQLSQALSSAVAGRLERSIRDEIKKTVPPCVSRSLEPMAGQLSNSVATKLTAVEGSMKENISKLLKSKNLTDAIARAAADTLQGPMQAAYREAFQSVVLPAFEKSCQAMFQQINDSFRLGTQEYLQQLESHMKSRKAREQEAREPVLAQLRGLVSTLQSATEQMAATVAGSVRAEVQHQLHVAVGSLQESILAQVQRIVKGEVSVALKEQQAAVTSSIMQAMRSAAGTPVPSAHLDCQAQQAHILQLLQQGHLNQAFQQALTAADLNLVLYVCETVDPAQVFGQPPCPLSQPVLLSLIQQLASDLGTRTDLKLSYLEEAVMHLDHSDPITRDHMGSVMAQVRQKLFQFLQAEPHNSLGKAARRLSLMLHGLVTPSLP
Chain of UniProt Q9UI10 (Q9UI10 whole entry, looked up): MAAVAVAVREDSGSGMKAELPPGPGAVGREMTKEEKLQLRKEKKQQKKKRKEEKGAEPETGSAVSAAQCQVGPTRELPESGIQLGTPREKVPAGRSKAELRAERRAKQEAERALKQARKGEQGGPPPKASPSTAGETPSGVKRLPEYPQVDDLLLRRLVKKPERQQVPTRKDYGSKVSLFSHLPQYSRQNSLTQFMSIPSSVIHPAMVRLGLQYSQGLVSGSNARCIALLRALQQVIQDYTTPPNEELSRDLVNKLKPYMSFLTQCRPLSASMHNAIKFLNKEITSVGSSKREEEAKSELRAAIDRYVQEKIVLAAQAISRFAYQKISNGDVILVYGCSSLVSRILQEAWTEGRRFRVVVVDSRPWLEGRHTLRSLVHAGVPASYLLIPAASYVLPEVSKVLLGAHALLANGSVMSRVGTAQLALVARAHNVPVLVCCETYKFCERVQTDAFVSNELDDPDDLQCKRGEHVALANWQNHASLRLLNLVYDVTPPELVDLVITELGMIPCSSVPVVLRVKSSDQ
Chain of UniProt O00471 (O00471 whole entry, looked up): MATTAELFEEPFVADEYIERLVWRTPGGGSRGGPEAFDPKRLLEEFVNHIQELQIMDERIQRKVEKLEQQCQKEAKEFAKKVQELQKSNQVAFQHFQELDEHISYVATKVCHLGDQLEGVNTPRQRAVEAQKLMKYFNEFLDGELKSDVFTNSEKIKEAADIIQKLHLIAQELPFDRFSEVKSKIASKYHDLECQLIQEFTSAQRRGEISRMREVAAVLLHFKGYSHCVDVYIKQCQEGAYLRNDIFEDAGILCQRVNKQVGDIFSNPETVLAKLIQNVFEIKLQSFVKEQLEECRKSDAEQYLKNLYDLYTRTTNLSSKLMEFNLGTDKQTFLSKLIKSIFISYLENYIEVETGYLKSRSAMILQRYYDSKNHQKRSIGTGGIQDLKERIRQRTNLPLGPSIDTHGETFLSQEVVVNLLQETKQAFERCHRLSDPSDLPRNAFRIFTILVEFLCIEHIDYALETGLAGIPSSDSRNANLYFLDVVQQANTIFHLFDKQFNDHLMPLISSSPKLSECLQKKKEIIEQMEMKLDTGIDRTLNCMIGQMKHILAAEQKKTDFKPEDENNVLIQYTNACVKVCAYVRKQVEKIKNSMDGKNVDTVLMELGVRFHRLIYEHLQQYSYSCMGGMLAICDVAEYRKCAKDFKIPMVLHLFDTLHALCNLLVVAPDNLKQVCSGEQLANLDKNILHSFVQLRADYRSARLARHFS

log2 fold change, inactive:
ECI2 (UniProt O75521) 0.071
DYNC1I2 isoform 5 (UniProt Q13409) -0.015
FLAD1 (UniProt Q8NFF5) -0.051
FBXO22 (UniProt Q8NEZ5) 0.017
EPB41, A0A2R8Y6D0 -0.019
FAM120B (UniProt Q96EK7) 0.001
GAA (UniProt P10253) 0.068
FARSA (UniProt Q9Y285) -0.002
FBXO45 (UniProt P0C2W1) -0.064
EEFSEC (UniProt P57772) 0.031
EMP3 (UniProt P54852) 0.022
GATAD2A isoform 3 (UniProt Q86YP4) -0.014
EGLN1 (UniProt Q9GZT9) -0.052
FREM2 (UniProt Q5SZK8) 0.003
EXOC5 (UniProt O00471) 0.033
EIF2AK1 (UniProt Q9BQI3) -0.004
FXR1 (UniProt P51114) -0.047
FAT2 (UniProt Q9NYQ8) 0.213
EBP (UniProt Q15125) 0.056
FOXK1 (UniProt P85037) -0.01
FXR2 (UniProt P51116) 0
EIF2B4 (UniProt Q9UI10) -0.064
EMC7 (UniProt Q9NPA0) 0.034
GEMIN5 (UniProt Q8TEQ6) 0.006
DYRK1A (UniProt Q13627) -0.06
ESPL1 (UniProt Q14674) 0.049
FBXO9 (UniProt Q9UK97) -0.025
ELF2 (UniProt Q15723) -0.022
GAPVD1 isoform 6 (UniProt Q14C86) 0.011
FYN (UniProt P06241) -0.036
ERCC4 (UniProt Q92889) 0.071
EPB41, A0A2R8Y783 0.129
FBXO38 (UniProt Q6PIJ6) -0.042
FTSJ3 (UniProt Q8IY81) -0.004
DUS2 (UniProt Q9NX74) 0.022
EDC4 (UniProt Q6P2E9) 0.053
FDFT1 (UniProt P37268) -0.012

The targets below were run with CCCS(=O)(=O)Nc1ccc(F)c(C(=O)c2c[nH]c3ncc(Cl)cc23)c1F in the same assay as above.
How it was run: as §1

log2 fold change, inactive:
ECI2 (UniProt O75521) 0.013
DYNC1I2 isoform 5 (UniProt Q13409) 0.013
FLAD1 (UniProt Q8NFF5) 0.022
FBXO22 (UniProt Q8NEZ5) 0.001
EPB41, A0A2R8Y6D0 -0.004
FAM120B (UniProt Q96EK7) 0.045
GAA (UniProt P10253) -0.101
FARSA (UniProt Q9Y285) -0.01
FBXO45 (UniProt P0C2W1) 0.088
EEFSEC (UniProt P57772) 0.024
EMP3 (UniProt P54852) -0.002
GATAD2A isoform 3 (UniProt Q86YP4) 0.019
EGLN1 (UniProt Q9GZT9) -0.041
FREM2 (UniProt Q5SZK8) -0.082
EXOC5 (UniProt O00471) 0.03
EIF2AK1 (UniProt Q9BQI3) -0.05
FXR1 (UniProt P51114) 0.009
FAT2 (UniProt Q9NYQ8) 0.19
EBP (UniProt Q15125) 0.024
FOXK1 (UniProt P85037) 0.008
FXR2 (UniProt P51116) 0.041
EIF2B4 (UniProt Q9UI10) 0.026
EMC7 (UniProt Q9NPA0) 0.004
GEMIN5 (UniProt Q8TEQ6) 0.008
DYRK1A (UniProt Q13627) -0.009
ESPL1 (UniProt Q14674) 0.204
FBXO9 (UniProt Q9UK97) 0.007
ELF2 (UniProt Q15723) -0.056
GAPVD1 isoform 6 (UniProt Q14C86) 0.006
FYN (UniProt P06241) -0.01
ERCC4 (UniProt Q92889) 0.01
EPB41, A0A2R8Y783 0.063
FBXO38 (UniProt Q6PIJ6) -0.024
FTSJ3 (UniProt Q8IY81) -0.011
DUS2 (UniProt Q9NX74) 0.032
EDC4 (UniProt Q6P2E9) 0.004
FDFT1 (UniProt P37268) 0.111
